# Data taken from PubChem BioAssay AID2716 (Broad Institute, 2010).
# Screen size: about 320,000 compounds; about 3,300 (1%) were called active.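 The calls were made as follows: active = every valid replicate shows activation above 250% relative to neutral control wells; inactive = the rest, any valid replicate at or below 250%.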 The entries come from a sample that favours actives as a whole.
# Test: restored growth of temperature-sensitive Mot1-301 yeast – S. cerevisiae, ATP luminescence, 38.5C, SUMOylation pathway inhibitor project, primary screen (AID 2716);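 also: OY570 slx delta 5 strain wells were the positive control but not used for scaling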
# Conditions: S. cerevisiae Mot1-301 growth rescue, at 18.8 µM, active compounds read high, percent above DMSO median, 100 means doubled
row,SMILES,growth rescue
1,CCCCCCCCCCCCN1[C@@H](CC(C)=O)c2cc(F)cc(F)c2S1(=O)=O,-17.6% (inactive)
2,Cc1cc(C)cc(C(=O)NC(CC(N)=O)c2ccc(N3CCC(N4CCCCC4)CC3)c([N+](=O)[O-])c2)c1 (stereo not given),855% (active)
3,Cn1cncc1C#Cc1c(-c2ccsc2)sc2ccccc12,17.7% (inactive)
4,N/C(=N\OC(=O)Nc1ccccc1)c1ccno1,4.96% (inactive)
5,COCCCN1C(=O)c2ccc(C(=O)OCC(=O)NCc3ccccc3OC)cc2C1=O,-4.61% (inactive)
6,CCc1c(C)nc(N2CCN(Cc3ccccc3)CC2)[nH]c1=O,1390% (active)
7,CCOC(=O)C1(Cc2cccc(OC)c2)CCCN(C(=O)CCSC)C1 (stereo not given),-10.8% (inactive)
8,Cc1ccc(OCC(=O)Oc2ccccc2[N+](=O)[O-])cc1,330% (active)
9,Cc1ccc(S(=O)(=O)n2cnc3ccccc32)c(C)c1,-12.4% (inactive)
10,CCOc1cc2[nH]c(=S)n(Cc3ccc(C(=O)N4CCN(C)CC4)cc3)c(=O)c2cc1OCC,-1.75% (inactive)
11,O=C(Oc1ccc(Br)cc1)c1cccnc1,1.84% (inactive)
12,COc1cc(/C=N/O)cc(Br)c1OS(=O)(=O)c1ccc(C)cc1,13.1% (inactive)
13,CCCNC(=O)CCn1cc(-c2ccc(OC)cc2)nc1CCN,-5.76% (inactive)
14,NS(=O)(=O)c1cc2c(cc1Cl)NC(C(Cl)Cl)NS2(=O)=O (stereo not given),-7.27% (inactive)
15,CCCC1(C(=O)OCC)NC(c2ccc(N(C)C)cc2)C2C(=O)N(c3ccc4c(c3)OCCO4)C(=O)C21 (stereo not given),-0.477% (inactive)
16,COc1cc2ccccc2cc1C(=O)Nc1ccc(N2CCOCC2)cc1,4.29% (inactive)
17,CCOc1ccc(OCC(=O)OC(C)C(=O)NC2CCCCC2C)cc1 (stereo not given),4.11% (inactive)
18,CS(=O)(=O)N(CC(=O)N/N=C/c1ccccn1)c1ccc(Oc2ccccc2)cc1,6.74% (inactive)
19,Cc1ccccc1N1CCN(CC(=O)NCc2ccc(Cl)cc2)CC1,22% (inactive)
20,Cc1ccc2c(c1)N(CC(=O)N1CCCC(C)C1)C(=O)CO2 (stereo not given),1.32% (inactive)

row,SMILES,growth rescue
1,COc1ccc(OC)c2c(N)c(C#N)c(C(F)(F)C(F)(F)F)nc12,790% (active)
2,CCn1c(SCC(=O)Nc2ccc(S(=O)(=O)Nc3onc(C)c3C)cc2)nnc1-c1ccccc1,8.66% (inactive)
3,Cc1cc(C)c2c(Cn3ccnc3)cc(=O)oc2c1,620% (active)
4,CC1Sc2ccc(C(=O)NCc3ccccc3Cl)cc2NC1=O (stereo not given),-10.2% (inactive)
5,S=C(c1ccc(-c2ccccc2)o1)N1CCCCC1,32.2% (inactive)
6,Cc1ccccc1OCCC(=O)Nc1c(C)n(C)n(-c2ccccc2)c1=O,-23.7% (inactive)
7,COc1ccccc1N1CCN(/N=C/c2ccc(O)cc2O)CC1,115% (inactive)
8,O=S(=O)(NCC1OCCc2ccccc21)c1ccccc1 (stereo not given),-12.3% (inactive)
9,Cc1ccc(O)c(CNc2nc3ccccc3n2C)c1,913% (active)
10,CCc1cc2c(=O)c(-c3ccc(F)cc3)c(C(F)(F)F)oc2cc1OCC(=O)O,807% (active)
11,O=C(NCCc1ccc(Cl)cc1)C1CCCN1C(=O)NCc1ccccc1 (stereo not given),-4.04% (inactive)
12,Cc1ccc(N2C(=O)CC(Sc3ncn[nH]3)C2=O)cc1 (stereo not given),287% (active)
13,CCCc1[nH]nc2c1C(C1CC=CCC1)C(C#N)=C(N)O2 (stereo not given),4.92% (inactive)
14,Cc1cccc(OCC(=O)NCCNC(=O)c2cccnc2)c1,220% (inactive)
15,Clc1ccc(Nc2ccc3ccccc3n2)cc1,30.7% (inactive)
16,O=C(CN1C(=O)/C(=C\c2ccc(C(F)(F)F)cc2)Sc2ccccc21)NCc1ccco1,963% (active)
17,CN(C)C(=O)c1coc2nc3ccccc3nc12,924% (active)
18,Cc1cccc(NC(=O)CN2CCN(C(=O)C3CCN(C(=O)/C=C/c4ccccc4)CC3)CC2)c1C,-7.86% (inactive)
19,Cc1c(Cl)cccc1NC(=O)CCC(=O)N/N=C/c1ccco1,2.23% (inactive)
20,CCCCN(C(=O)COc1ccc(NC(C)=O)cc1)C1CCS(=O)(=O)C1 (stereo not given),0.599% (inactive)

row,SMILES,growth rescue
1,Cc1ccc2nc(NC(=O)CSc3nc(=O)n(CCCN(C)C)c4c3CCC4)sc2c1,-6.26% (inactive)
2,O=C(Nc1ccccc1)Nc1ccc(C(F)(F)F)cn1,-19.3% (inactive)
3,COc1cccc2sc3cc(NCC[C@@H]4CCCN4C)ccc3c(=O)c12,4.78% (inactive)
4,Cc1cccc(NC(=S)N(CCN(C)C)C(C)c2ccco2)c1 (stereo not given),58.7% (inactive)
5,CC(CN1CCCCC1)c1ccccc1 (stereo not given),7.87% (inactive)
6,COCCNC(=O)C(c1ccc(C)cc1)N(C(=O)CCC(=O)Nc1ccccn1)c1cccc(C)c1 (stereo not given),451% (active)
7,CCOc1ccc(Oc2nc(C)cc(OC)n2)nn1,-10.1% (inactive)
8,CCc1nc2ccccc2c(C(=O)NCc2ccc(OC)cc2)c1C,-10.8% (inactive)
9,Cc1ccc2nc(-c3ccc(Br)cc3)cn2c1,-0.961% (inactive)
10,N#CCc1ccc(OC(=O)c2cccnc2)cc1,9.1% (inactive)
11,O=C(O)Cc1ccc(-c2ccccc2)cc1,403% (active)
12,CC(C)c1cc(C(=O)N/N=C/C(Br)=C/c2ccccc2)n[nH]1,457% (active)
13,CC12CN(NC(=O)c3ccc(Cl)cc3)C3(C#N)CC1CCC23C (stereo not given),42.1% (inactive)
14,CCC(C)(C)NC(=O)C(c1cccc(OC)c1OC)N(CC(C)C)C(=O)CCC(=O)Nc1cc(C)on1 (stereo not given),13.1% (inactive)
15,CC1CCN(S(=O)(=O)c2ccc3[nH]c(=O)ccc3c2)CC1,14.3% (inactive)
16,C=CCC(Nc1ccccc1)c1cccc(OC)c1OC (stereo not given),-16.1% (inactive)
17,Cc1ccc(S(=O)(=O)N2[C@@H](c3cccc4ccccc34)C(C(=O)O)=C[C@H]2C(C)(C)C)cc1,29.9% (inactive)
18,CCCC[C@H]1COCCS(=O)(=O)N1Cc1cccc(Cl)c1,-7.4% (inactive)
19,Cc1cc(Br)ccc1NC(=O)c1sc2ncn(CC(=O)N3CCN(c4ccccn4)CC3)c(=O)c2c1C,-24.4% (inactive)
20,Cc1cc(C)n2nc(SCC(=O)NC(=O)NCc3ccco3)nc2n1,6.86% (inactive)
